This passage reports growth results from PubChem BioAssay (NCI).

The panel holds about 83,000 compounds, 20% with a hit somewhere; the sample as a whole holds those more often.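 Cells were grown in 96-well plates and exposed to the test compound at a single concentration for 48 hours; results are reported as percent growth, with values below 10 considered active.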 A number with no mark means an inactive call. Calls of active or inactive are those of the source.

Test systems include SR leukemia; RPMI-8226 leukemia; OVCAR-8 ovarian; OVCAR-5 ovarian; OVCAR-4 ovarian; SK-OV-3 ovarian; IGROV1 ovarian; OVCAR-3 ovarian; HS 578T breast; NCI/ADR-RES ovarian.
Common to all, as to assay: NCI-60 one-dose screen, 48 h (100 = growth as untreated, 0 = no growth, -100 = all killed)
What all share (conditions): 10 µM unless noted

Take `COc1ccc(NC(=O)CCCCCCNC(=O)C(O)(O)C(F)(F)F)cc1`: the growth is 15% in the assay with SR leukemia; 25.1% with RPMI-8226 leukemia; 22.3% in the assay with OVCAR-8 ovarian; 31.3% in the assay with OVCAR-5 ovarian; 77.7% in the assay with OVCAR-4 ovarian; 4.07% (active) in the assay with SK-OV-3 ovarian. Also, the growth is 62.4% in the assay with IGROV1 ovarian, 49.1% in the assay on OVCAR-3 ovarian, 56.9% with HS 578T breast and 49.8% in the assay with NCI/ADR-RES ovarian.
With `C/C(=C(\c1ccc(O)cc1)c1ccc(OCCN2CCCCCC2)cc1)c1ccc(Cl)cc1`, the growth in the assay with SR leukemia is -24.9% (active); in the assay with RPMI-8226 leukemia, -2.67% (active); with OVCAR-8 ovarian, -73.5% (active); with OVCAR-5 ovarian, -56.3% (active); with OVCAR-4 ovarian it was -59.8% (active); with SK-OV-3 ovarian, -85.5% (active). Moreover, the growth in the assay on IGROV1 ovarian is -65.1% (active); in the assay with OVCAR-3 ovarian, -73.3% (active); in the assay on HS 578T breast, -46.2% (active); in the assay with NCI/ADR-RES ovarian, -72.7% (active).
On to `CC(Nc1ncnc2ccc(-c3cnc(N)nc3)cc12)c1ccccc1` (stereo not given), for which the growth in the assay with SR leukemia is 15.1%; in the assay with RPMI-8226 leukemia, 28.2%; in the assay on OVCAR-8 ovarian, 48%; with OVCAR-5 ovarian, 28.7%; in the assay on OVCAR-4 ovarian, 39.7%; in the assay with SK-OV-3 ovarian, 27.3%. The growth in the assay with IGROV1 ovarian is -13.4% (active); with OVCAR-3 ovarian, 43.8%; in the assay on HS 578T breast it was 5.98% (active); with NCI/ADR-RES ovarian, 53%.
`Cc1[nH]c(C(=O)Nc2ccccc2OCc2cccc(C(=O)NC3CCNC3)c2)c(Cl)c1Cl` (stereo not given): the growth with SR leukemia is -0.792% (active); in the assay with RPMI-8226 leukemia, -10% (active); in the assay with OVCAR-8 ovarian it was -37% (active); in the assay on OVCAR-5 ovarian, 45.3%; in the assay on OVCAR-4 ovarian, 68.3%; in the assay with SK-OV-3 ovarian, 107%. Further, the growth in the assay with IGROV1 ovarian was 31.2%; in the assay on OVCAR-3 ovarian it was -26.7% (active); with HS 578T breast, 87.6%; with NCI/ADR-RES ovarian, 67.1%.
Turning to `O=S(=O)(NCCCNc1nccc(-c2[nH]c(-c3ccccc3)nc2-c2ccc(F)c(O)c2)n1)c1ccccc1`, the growth in the assay on SR leukemia was 51.5%; with RPMI-8226 leukemia, 48.9%; in the assay with OVCAR-8 ovarian, 90.2%; in the assay on OVCAR-5 ovarian it was 155%; in the assay on OVCAR-4 ovarian, 118%; with SK-OV-3 ovarian, 121%. For the same molecule, the growth in the assay with IGROV1 ovarian was 114%; in the assay with OVCAR-3 ovarian, 138%; with HS 578T breast it was 116%; in the assay with NCI/ADR-RES ovarian it was 108%.
Regarding `CC1CC(=O)C2=C(C1)Nc1ccc(Br)cc1CC2c1c[nH]c2ccc(Br)cc12` (stereo not given), the growth in the assay with SR leukemia was 29.7%; in the assay with RPMI-8226 leukemia, 42.8%; with OVCAR-8 ovarian, 66.2%; in the assay with OVCAR-5 ovarian, 82%; in the assay on OVCAR-4 ovarian, 74.4%; in the assay with SK-OV-3 ovarian it was 77.3%. In addition, the growth with IGROV1 ovarian is 32.9%; in the assay with OVCAR-3 ovarian, 42.1%; in the assay on HS 578T breast, 58%; in the assay on NCI/ADR-RES ovarian, 26.6%.
As for `C[C@H]1OCC2(CCN(c3cnc(C(=O)Nc4cc(F)cc5cccnc45)cn3)CC2)[C@H]1N`, the growth in the assay on SR leukemia was -0.453% (active); in the assay with RPMI-8226 leukemia, 42.1%; in the assay with OVCAR-8 ovarian, 77.6%; in the assay with OVCAR-5 ovarian, 74.3%; in the assay on OVCAR-4 ovarian, 10.5%; in the assay with SK-OV-3 ovarian it was 98.8%. Also, the growth was 20.1% with IGROV1 ovarian, 19.5% in the assay with OVCAR-3 ovarian, 60.8% with HS 578T breast and 72.2% in the assay with NCI/ADR-RES ovarian.
`O=C(Nc1ccc(N=Cc2c(O)[nH]c3ccccc23)cc1)Nc1ccc(S(=O)(=O)Nc2ncccn2)cc1`: the growth in the assay with SR leukemia is 96.4%; in the assay on RPMI-8226 leukemia, 107%; in the assay on OVCAR-8 ovarian, 102%; with OVCAR-5 ovarian it was 130%; in the assay on OVCAR-4 ovarian it was 101%; in the assay with SK-OV-3 ovarian, 114%. The growth was 112% with IGROV1 ovarian, 117% with OVCAR-3 ovarian, 103% with HS 578T breast and 106% in the assay on NCI/ADR-RES ovarian.
For `Cc1csc(/N=C(N)/N=C(\N)c2cccnc2)n1`, the growth is 45.7% in the assay on SR leukemia; 86.1% with RPMI-8226 leukemia; 89.7% in the assay with OVCAR-8 ovarian; 92.5% with OVCAR-5 ovarian; 98.9% with OVCAR-4 ovarian; 77.8% in the assay with SK-OV-3 ovarian. The growth is 67.9% with IGROV1 ovarian, 66.7% in the assay on OVCAR-3 ovarian, 78.8% in the assay on HS 578T breast and 48.4% in the assay on NCI/ADR-RES ovarian.
In the case of `N#Cc1c(-c2cccs2)cc(-c2cnccn2)nc1SCC(=O)N/N=C/c1cccs1`, the growth in the assay on SR leukemia is 74.7%; in the assay with RPMI-8226 leukemia, 25.1%; in the assay with OVCAR-8 ovarian, 56.3%; with OVCAR-5 ovarian it was 82.8%; in the assay with OVCAR-4 ovarian, 72.1%; in the assay with SK-OV-3 ovarian, 56.5%. Besides, the growth in the assay with IGROV1 ovarian is 74.6%; with OVCAR-3 ovarian, 62.3%; in the assay on HS 578T breast, 58.7%; with NCI/ADR-RES ovarian it was 52.9%.
Turning to `COC(=O)c1cccc(NC2=CC(=O)C(C)=C(C)C2=O)c1`, the growth with SR leukemia was 45.5%; with RPMI-8226 leukemia, 80.8%; in the assay on OVCAR-8 ovarian, 87.9%; in the assay with OVCAR-5 ovarian, 109%; in the assay on OVCAR-4 ovarian, 24.3%; in the assay on SK-OV-3 ovarian, 105%. Moreover, the growth is 89.5% with IGROV1 ovarian, 8.14% (active) in the assay on OVCAR-3 ovarian, 116% with HS 578T breast and 87.2% in the assay on NCI/ADR-RES ovarian.
